Results reported in PubChem BioAssay AID686978 (National Center for Advancing Translational Sciences (NCATS), 2013).
About 64,000 (15%) of roughly 420,000 compounds were called active. Roughly 27% stayed inconclusive and do not appear here. Calls come from the whole dose curve; as a rule, active = well fitted inhibition curve with a large enough effect; inconclusive = small, poorly fitted or top-dose-only effect; inactive = flat fitted curve, though single readings scatter. A selection follows. Entries that show only a call come without a potency.

Assay: qHTS for Inhibitors of human tyrosyl-DNA phosphodiesterase 1 (TDP1): qHTS in cells in absence of CPT; note: nearly all actives have a fitted effect of over 55% in size
Details: DT40 Tdp1-/- hTDP1 cells, no CPT, ATP luminescence, 48 h; activity change, negative = growth inhibition: at 46.2 µM (top of the series)
Summary of the method: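 Camptothecin absent (DMSO only). Human TDP1-complemented DT40 knockout cells, 400 cells/well, 37 °C for minimum 48 hr; ATP measured via CellTiter-Glo, 30 min dark incubation, luminescence.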
Potency is the fitted concentration of half-maximal effect.

Structure (SMILES) | Potency
CSCCC(NC(N)=O)C(=O)N(C)CC(=O)Nc1ccc(C)cc1 (centres undefined) | inactive
CCNC(=O)CC1C(=O)N(c2ccc(OC)cc2)C(=O)N1CCOC (centres undefined) | inactive
Cc1cc(O)ccc1NC1=CC(=O)CC(C)(C)C1 | inactive
Cc1ccccc1N1CCN(CCCOc2ccc3c(C)cc(=O)oc3c2)CC1 | 16.4 µM (active)
N=C1C(c2nc3ccccc3s2)=C(O)CN1NC(=O)c1ccc([N+](=O)[O-])cc1 | 23.1 µM (active)
C/C(=N\Nc1ccc([N+](=O)[O-])cc1)c1ccc(-n2nncc2C(C)(C)C)cc1 | inactive
Cc1ccc(C(=O)N/C(=C/C=C/c2ccccc2)C(=O)NCc2ccco2)cc1 | inactive
CCOc1cccc(C(=O)Nc2nnc(S(=O)(=O)N(C)c3ccc(C)cc3)s2)c1 | 23.1 µM (active)
CNC(=O)C[C@H]1C(=O)N(c2ccc(OC)cc2)C[C@@H]1Cc1ccccc1 | inactive
Cc1nc2sc(C)c(C)n2c(=O)c1S(=O)(=O)NCCc1ccc(Cl)cc1 | inactive
Cc1ccc(CN2CCNC(=O)C2CC(=O)NCc2csc(C(C)C)n2)cc1 (centres undefined) | inactive
CCC(=O)/C=C1\Sc2ccccc2N1CC | inactive
CCOc1ccc(-c2n[nH]c(=S)n2/N=C/c2cc3c(cc2[N+](=O)[O-])OCO3)cc1 | inactive
O=C(Nc1cccnc1)c1ccc2c(c1)OCO2 | inactive
CC(C)(C)c1ccc(/C=C/C(=O)NCCCn2ccnc2)cc1 | 16.4 µM (active)
CC(C)C1Nc2c(C(=O)O)cccc2C(Nc2ccccc2C(=O)O)C1(C)C (centres undefined) | inactive
Cn1c(SCC(=O)N/N=C/c2ccc(O)c(O)c2)nc2ccccc21 | 18.4 µM (active)
COc1ccc(-c2nc3cnc(Oc4ccccc4)nc3n(Cc3cccs3)c2=O)cc1 | inactive
CCN(C(=O)COC(=O)Cc1c(F)cccc1Cl)c1c(N)n(Cc2ccccc2)c(=O)[nH]c1=O | inactive
Cc1c(CN2CCC(n3nccc3NC(=O)CCc3ccccc3)CC2)cnn1C | inactive
O=C1NS(=O)(=O)c2ccccc21 | inactive
CCc1ccccc1NC(=O)CN(C)C(=O)c1cc(C2CC2)nn1-c1ccccc1 | inactive
Cc1noc(C)c1COc1ccccc1C(=O)N(C)CC(=O)Nc1cccc(F)c1 | inactive
COc1ccc(NC(=O)CN(C)C(=O)c2ccc(COc3ccccc3)o2)cc1 | inactive
COc1ccc(C(CNC(=O)c2cccnc2SC)N2CCOCC2)cc1 (centres undefined) | inactive
O=C(CN1CCOCC1)Nc1cc(Cl)ccc1Cl | inactive
Cc1ccc(C(=O)CSc2nnc(Cn3nnc4ccccc43)n2C)cc1 | inactive
CC[C@]1(O)CC2CN(CCc3c([nH]c4ccccc34)[C@@](C(=O)OC)(c3cc4c(cc3OC)N(C=O)[C@H]3[C@@](O)(C(=O)OC)[C@H](OC(C)=O)[C@]5(CC)C=CCN6CC[C@]43[C@@H]65)C2)C1 (some centres undefined) | inactive
FC(F)(F)c1cccc(-c2nc(COc3ccc(Cl)cc3Cl)no2)c1 | inactive
